# Measured values published in PubChem BioAssay (NCATS).
# “And” between values parts separate entries of the source, which are not always exact repeats. Equal entries are not always repeated. Records with an inconclusive call do not appear. Where a call stands in place of a potency, no number is given. Unmarked numbers belong to inactive results. The source made the active and inactive calls. Calls follow the shape of the dose curve; as a rule, active = well fitted curve in the direction sought with a large enough effect; inconclusive = small, poorly fitted or top-dose-only effect, or another doubt; inactive = no such curve, though single readings can be large; an effect the other way counts as inactive or inconclusive.
# Legend:
# [1] = Viability qHTS for spleen associated tyrosine kinase inhibitor (SYKi) naive MV4-11 cells (AID 1963823); also: nearly all actives have a fitted effect of over 40% in size
# Procedure, shortened: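 Seeding of 500 SYKi-naive MV4-11 cells per well onto pre-dispensed compounds preceded a 72 hr incubation at 37 C. Luminescent CellTiter-Glo signal, read after 10 min at room temperature, reflected viable cells.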
# [2] = Cellular viability qHTS for adrenocortical cancer (ACC) cell line SW-13 (AID 1963989); conditions: SW-13 ACC cells viability, CellTiter-Glo, 48 h; activity (max response): hits give low values; also: nearly all actives have a fitted effect of over 65% in size;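 as to activity (max response): cells grown in serum-free medium with ITS supplement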
# Procedure, shortened: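 Here, serum-free SW-13 cultures were dosed up to 46 uM. Following 48 h, ATP-dependent luminescence (CellTiter-Glo) reported viable cells, and logistic modeling produced IC50 values.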
# [3] = Cellular viability qHTS for adrenocortical cancer (ACC) cell line NCI-H295R (AID 1963990); also: nearly all actives have a fitted effect of over 60% in size
# Procedure, shortened: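 Viability of NCI-H295R after 48 h of treatment (final up to 46 uM) measured through cellular ATP luminescence.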
# Potency is read from the fitted curve at half-maximal effect.
smiles,measurement,setting,value
COc1ccc(CCN(C)CCCN2CCc3cc(OC)c(OC)cc3CC2=O)cc1OC,Potency,[1],inactive
same,activity (max response),[2],5.36%
same,Potency,[3],inactive
COc1cc(-c2cn(C)c(=O)c3cnccc23)cc(OC)c1CN(C)C,Potency,[1],inactive
same,activity (max response),[2],-6.63%
same,Potency,[3],inactive
CC(CCc1ccc2c(c1)OCO2)NN (stereo unspecified),Potency,[1],inactive
same,activity (max response),[2],9.04%
same,Potency,[3],inactive
O=C1Cc2cc(Cl)ccc2N1,Potency,[1],inactive
same,activity (max response),[2],11.1%
same,Potency,[3],inactive
CN1CCN(C(=O)[C@H]2[C@@H](C(=O)O)[C@H]3CC[C@@H]2O3)CC1,viability (% of control),[1],78.3% [at 9.25 µM]
same,activity (max response),[2],-7.83%
same,"activity change, negative = viability loss",[3],2.26% [at 9.17 µM]
O=C(O)CC(C(=O)O)n1c(O)c(C2=c3cc(Br)ccc3=NC2=O)sc1=S (stereo unspecified),Potency,[1],inactive
same,activity (max response),[2],-4.1%
same,Potency,[3],inactive
Cc1ncc(CO)c(CN)c1O,Potency,[1],inactive
same,activity (max response),[2],7.61%
same,Potency,[3],inactive
COC(=O)[C@@H]1CC2=CC(=O)CC[C@]2(C)[C@@]23O[C@@H]2C[C@@]2(C)[C@@H](CC[C@@]24CCC(=O)O4)[C@H]13,Potency,[1],inactive
same,activity (max response),[2],-0.519% and -3.74%
same,Potency,[3],inactive
O=C(O)CCn1c2c(c3ccccc31)C[C@H](NS(=O)(=O)c1ccc(F)cc1)CC2,Potency,[1],inactive
same,activity (max response),[2],-2.29% and -2.36%
same,Potency,[3],inactive
[2H]c1nc(C)nc([2H])c1-c1cc(NC[C@@H](C)c2cccc3c(C(=O)NC)ccnc23)ncn1,Potency,[1],inactive
same,activity (max response),[2],14.2%
same,Potency,[3],inactive
Cc1cccc(-c2[nH]c(CNc3ccccc3F)nc2-c2ccc3ncnn3c2)n1,Potency,[1],13 µM (active)
same,activity (max response),[2],-16.8%
same,Potency,[3],inactive
CSC[C@H]1CN(Cc2c[nH]c3c(N)ncnc23)C[C@@H]1O,Potency,[1],inactive
same,activity (max response),[2],-14.7%
same,Potency,[3],inactive
C=C1/C(=C\C=C2/CCC[C@]3(C)[C@@H]([C@H](C)CCCC(C)(C)O)CC[C@@H]23)C[C@@H](O)C[C@@H]1O,Potency,[1],0.0186 µM (active)
same,Potency,[2],28.2 µM (active)
same,Potency,[3],25100 nM (active)
O=C1c2cccc(O)c2C(=O)c2c(O)cccc21,Potency,[1],inactive
same,activity (max response),[2],1.51%
same,Potency,[3],inactive
CN1CCC(c2c(O)cc(O)c3c(=O)cc(-c4ccccc4Cl)oc23)C1CO (stereo unspecified),Potency,[1],0.742 µM (active)
same,Potency,[2],3.16 µM (active)
same,Potency,[3],3160 nM (active)
Cc1onc(-c2ccccc2)c1C(=O)Cl,Potency,[1],inactive
same,activity (max response),[2],12.7%
same,Potency,[3],inactive
C[C@]12C=CC(=O)C=C1CC[C@@H]1[C@@H]2[C@@H](O)C[C@@]2(C)[C@H]1CC[C@]2(O)C(=O)CO,Potency,[1],inactive
same,activity (max response),[2],-7.97% and -0.878%
same,Potency,[3],inactive
O=C1NC(=O)C(c2ccccc2)(c2ccccc2)N1,Potency,[1],inactive
same,activity (max response),[2],-5.02%
same,Potency,[3],inactive
CC(=O)N1CCN(c2ccc(O)cc2)CC1,Potency,[1],inactive
same,activity (max response),[2],7.26%
same,Potency,[3],inactive
O=C1CC2(CCCC2)CC(=O)N1CCCCN1CCN(c2ncccn2)CC1,Potency,[1],9.44 µM (active)
same,activity (max response),[2],-4.13%
same,Potency,[3],inactive
Cc1ccsc1C(=CCCN1CCC[C@@H](C(=O)O)C1)c1sccc1C,Potency,[1],inactive
same,activity (max response),[2],0.503% and 7.63%
same,Potency,[3],inactive
CCN(CC)CCCC[C@H](NC(=O)[C@H](CC(C)C)NC(=O)[C@H](C)NC(=O)[C@H](Cc1ccccc1)NC(=O)c1ccc(C(C)(C)C)cc1)C(=O)N[C@@H](CO)C(=O)OC,Potency,[1],inactive
same,activity (max response),[2],-29.2%
same,Potency,[3],inactive
Cc1cnc(NS(=O)(=O)c2ccc(N)cc2)nc1,Potency,[1],inactive
same,activity (max response),[2],9.12%
same,Potency,[3],inactive
Nc1ccc(S(=O)(=O)NC(=O)c2ccccc2)cc1,Potency,[1],inactive
same,activity (max response),[2],4.69%
same,Potency,[3],inactive
CCCOc1ccn2c(C(C)=O)cc(-c3ccccc3S(C)(=O)=O)c2c1,Potency,[1],20.9 µM (active)
same,activity (max response),[2],0.517%
same,Potency,[3],inactive
C[C@H](CN(C)C)Oc1nc(Nc2cc3cccc(Cl)c3cn2)cnc1C#N,Potency,[1],259 nM (active) and 934 nM (active)
same,activity (max response),[2],-6.08%
same,Potency,[3],2240 nM (active)
O=C(O)CCCCC1CCSS1 (stereo unspecified),Potency,[1],inactive
same,activity (max response),[2],9%
same,Potency,[3],inactive
CNCCn1c(=O)c2cc(OC)c(OC)cc2c2cnc3cc4c(cc3c21)OCO4,Potency,[1],0.0152 µM (active)
same,Potency,[2],0.0422 µM (active)
same,Potency,[3],596 nM (active)
COc1ccc(C(=O)C2CCN(CC(=O)N(Cc3nc4c(c(=O)[nH]3)COCC4)CC3CC3)CC2)cc1,Potency,[1],inactive
same,activity (max response),[2],0.295%
same,Potency,[3],inactive
O=C(O)/C(S)=C/c1ccc(I)cc1,Potency,[1],inactive
same,activity (max response),[2],9.8%
same,Potency,[3],inactive
CC(C)COCC(CN(Cc1ccccc1)c1ccccc1)N1CCCC1 (stereo unspecified),Potency,[1],13.3 µM (active) and 14.8 µM (active)
same,Potency,[2],4.11 µM (active) and 28.2 µM (active)
same,Potency,[3],15800 nM (active)
O=C(NNc1ccccc1)c1ccncc1,Potency,[1],inactive
same,activity (max response),[2],1.69%
same,Potency,[3],inactive
CC(C)(NS(=O)(=O)c1ccc2c(Cl)cnc(N=C(N)N)c2c1)C(=O)O,Potency,[1],inactive
same,activity (max response),[2],5.36%
same,Potency,[3],inactive
CN(C)CCCN1c2ccccc2Sc2ccc(Cl)cc21,Potency,[1],10.6 µM (active)
same,Potency,[2],14.6 µM (active)
same,Potency,[3],18400 nM (active)
O=C(CN1CCNCC1)NC1CCCCC1,Potency,[1],inactive
same,activity (max response),[2],-8.69%
same,Potency,[3],inactive
CC(=O)c1ccc2c(c1)c1cc(C(C)=O)ccc1n2CCNC(C)C,Potency,[1],0.372 µM (active)
same,Potency,[2],1.58 µM (active)
same,Potency,[3],1580 nM (active)
N#CC1(c2ccc(F)cc2)CCC(=O)CC1,Potency,[1],inactive
same,activity (max response),[2],6.7%
same,Potency,[3],inactive
CC(C)=CCC[C@@](C)(O)[C@H]1CC=C(C)CC1,Potency,[1],inactive
same,activity (max response),[2],18.9%
same,Potency,[3],inactive
CC(C)(C)C(=O)OCOC(=O)[C@@H]1N2C(=O)[C@@H](NC(=O)[C@H](N)c3ccccc3)[C@H]2SC1(C)C,Potency,[1],inactive
same,activity (max response),[2],8.43%
same,Potency,[3],inactive
Cc1cc(-c2nc3cc(F)ccc3s2)ccc1NC(=O)[C@@H](N)CCCCN,Potency,[1],2.31 µM (active)
same,Potency,[2],25.1 µM (active)
same,Potency,[3],17800 nM (active)
COCc1c(C(C)C)nc(C(C)C)c(/C=C/[C@@H](O)C[C@@H](O)CC(=O)O)c1-c1ccc(F)cc1,Potency,[1],0.168 µM (active)
same,Potency,[2],2.59 µM (active)
same,Potency,[3],1160 nM (active)
Nc1nc(-c2ccccc2)c(Br)c(=O)[nH]1,Potency,[1],inactive
same,activity (max response),[2],0.407%
same,Potency,[3],inactive
CCO[C@@H]1OC(=O)C[C@@H]1NC(=O)[C@@H]1CCCN1C(=O)[C@@H](NC(=O)c1ccc(N)c(Cl)c1)C(C)(C)C,Potency,[1],inactive
same,activity (max response),[2],-11.3%
same,Potency,[3],inactive
OCc1ccc(Cl)cc1Cl,Potency,[1],0.0067 µM (active)
same,activity (max response),[2],-2%
same,Potency,[3],inactive
c1ccc2c(c1)CCc1ccccc1N2,Potency,[1],inactive
same,activity (max response),[2],-6.25%
same,Potency,[3],inactive
CC(N)C(=O)OC(C)(C)Cc1ccc(Cl)cc1 (stereo unspecified),Potency,[1],inactive
same,activity (max response),[2],12.9%
same,Potency,[3],inactive
CC(=O)[C@@]1(O)CC[C@H]2[C@@H]3C[C@H](C)C4=CC(=O)C=C[C@]4(C)[C@@]3(F)[C@@H](O)C[C@@]21C,Potency,[1],inactive
same,activity (max response),[2],3.6%
same,Potency,[3],inactive
c1cn2cc(-c3ccc4cn[nH]c4c3)nc(Nc3ccc(N4CCOCC4)cc3)c2n1,Potency,[1],0.651 µM (active)
same,activity (max response),[2],2.68%
same,Potency,[3],inactive
CCOC(=O)Oc1ccc(CCNC(=O)[C@H](CCSC)NC(C)=O)cc1OC(=O)OCC,Potency,[1],inactive
same,activity (max response),[2],3.57%
same,Potency,[3],inactive
O=C(C[C@@H]1C/C=C\CCC(=O)O[C@H](c2ccccc2)CNC1=O)NCc1ccc(Cl)cc1,Potency,[1],4.68 µM (active)
same,activity (max response),[2],11.5%
same,Potency,[3],inactive
CC(C(O)c1ccc(O)cc1)N1CCC(Cc2ccccc2)CC1 (stereo unspecified),Potency,[1],inactive
same,activity (max response),[2],-9.39%
same,Potency,[3],inactive
CCOC(=O)[C@H](CCc1ccccc1)N[C@@H](C)C(=O)N1Cc2cc(OC)c(OC)cc2C[C@H]1C(=O)O,Potency,[1],inactive
same,activity (max response),[2],2.85%
same,Potency,[3],inactive
CN1[C@@H]2CC(OC(=O)[C@H](CO)c3ccccc3)C[C@H]1[C@@H]1O[C@@H]12 (stereo partly specified),Potency,[1],inactive
same,activity (max response),[2],1.78%
same,Potency,[3],inactive
CCCCCCCCCCCCSCCOCCO,Potency,[1],inactive
same,Potency,[3],inactive
CC(C(=O)O)c1ccc(/C=C2\CCCCC2=O)cc1 (stereo unspecified),Potency,[1],inactive
same,activity (max response),[2],8.31%
same,Potency,[3],inactive
COc1cc2c(cc1OCCCN1CCCC1)N=C(N)C21CCC1,Potency,[1],inactive
same,activity (max response),[2],-9.17%
same,Potency,[3],inactive
C=CC(=O)Nc1ccc2ncnc(Nc3cccc(Br)c3)c2c1,Potency,[1],2.59 µM (active)
same,Potency,[2],1.26 µM (active)
same,Potency,[3],4470 nM (active)
Cc1cc(F)c(C(=O)Nc2cccc(-c3nncn3C(C)C)n2)cc1-n1cnc(C2CC2)c1,Potency,[1],5.25 µM (active)
same,Potency,[3],14100 nM (active)
CC1(C)[C@@H](O)CC[C@]2(C)[C@H]3C(=O)C=C4[C@@H]5C[C@@](C)(C(=O)O)CC[C@]5(C)CC[C@@]4(C)[C@]3(C)CC[C@@H]12,Potency,[1],inactive
same,activity (max response),[2],3.49%
same,Potency,[3],inactive
Cc1ccc(O)c(-n2nc3ccccc3n2)c1,Potency,[1],inactive
same,activity (max response),[2],-8.34%
same,Potency,[3],inactive
N#CSCC(=O)O,Potency,[1],inactive
same,activity (max response),[2],4.51%
same,Potency,[3],inactive
